Sm TGR block – qHTS Assay for the Inhibitors of Schistosoma Mansoni Peroxiredoxins. purified TGR, DTNB reduction, TNB absorbance 405 nm. Potency, µM (doses to about 114 µM), without a hit: at the highest dose activity change, negative = inhibition, actives largely listed as inhibitors. 3% of 360,000 active; further: on the % scale 0 is the no-effect control and ±100 the full control effect; nearly all actives have a fitted effect of over 60% in size
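Kinetic colorimetric format: TGR-catalysed, NADPH-driven DTNB reduction monitored via TNB absorbance. Enzyme dispensed at 20 nM; compound exposure 15 min at room temperature before reaction start.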
LmPK inh – qHTS Assay for Inhibitors of Leishmania Mexicana Pyruvate Kinase (LmPK); AID 1721, 2009; 0.37% of 290,000 active; purified LmPK, Kinase-Glo ATP luminescence, 1 h; Q27686; Potency, µM (titrated, usually from 57.5 µM), for the others: top-dose activity change, negative = inhibition, most hits filed as inhibitors; further: on the % scale 0 is the no-effect control and ±100 the full control effect
Target sequence (Q27686 whole entry, looked up): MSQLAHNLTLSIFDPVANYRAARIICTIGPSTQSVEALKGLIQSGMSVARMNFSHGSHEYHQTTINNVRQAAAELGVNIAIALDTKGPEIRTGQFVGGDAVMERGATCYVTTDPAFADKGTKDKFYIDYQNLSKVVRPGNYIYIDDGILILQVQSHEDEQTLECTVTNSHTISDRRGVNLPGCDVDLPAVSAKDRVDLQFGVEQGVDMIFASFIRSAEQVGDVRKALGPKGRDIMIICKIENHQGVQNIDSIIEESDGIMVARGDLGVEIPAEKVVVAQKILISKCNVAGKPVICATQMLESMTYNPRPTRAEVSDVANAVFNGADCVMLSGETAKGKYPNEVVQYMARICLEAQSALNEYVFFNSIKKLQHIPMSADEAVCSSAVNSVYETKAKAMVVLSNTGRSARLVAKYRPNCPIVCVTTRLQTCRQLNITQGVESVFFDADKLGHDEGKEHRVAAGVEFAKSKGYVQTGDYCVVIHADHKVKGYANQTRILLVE
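Purified LmPK (0.1 nM) with 0.5 mM PEP and 0.1 mM ADP in imidazole buffer pH 7.2 with MgCl2/KCl, 1 h at room temperature. ATP formed was read by luciferase luminescence and normalized to no-enzyme and uninhibited controls.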
Giardia FBPA inh – qHTS Assay for Inhibitors of Fructose-1,6-bisphosphate Aldolase from Giardia Lamblia. A8B2U2. purified Giardia FBPA. Potency, µM (doses to about 59.6 µM), inactives show at the top dose activity, negative = inhibition, most hits filed as inhibitors. 0.71% of 290,000 active. AID 2451, 2010; further: on the % scale 0 is the no-effect control and ±100 the full control effect; nearly all actives have a fitted effect of over 55% in size
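40 nM FBPA preincubated 10 min at RT with compound (up to 57.5 uM final), then substrate plus GAPDH/TPI/NAD/arsenate coupling and diaphorase/resazurin added. Fluorescence read after 20 min at RT, 525/598 nm.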
NS1 function inh – qHTS Assay for Inhibitors of Influenza NS1 Protein Function. 0.4% of 270,000 active. Potency, µM (highest dose often 46.1 µM), inactives show top-dose activity, positive = more growth; calls by dose curve; further: actives are rising curves; nearly all actives have a fitted effect of over 50% in size
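A cell-based growth assay was used: compounds that relieve NS1-induced slow growth of budding yeast raise OD600. Assay medium was yeast nitrogen base with ammonium sulphate and -URA supplement, pH 6.0, with 2% galactose.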
TbPYK inhibitor – qHTS of Trypanosoma Brucei Inhibitors. TbPYK enzyme, Kinase-Glo Plus ATP luminescence, 45 min. Potency, µM (doses to about 76.8 µM), inactives show at the top dose activity, negative = inhibition, actives largely listed as inhibitors. 0.12% of 410,000 active; further: on the % scale 0 is the no-effect control and ±100 the full control effect; nearly all actives have a fitted effect of over 50% in size
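Screened from lowest to highest concentration, compounds were pinned into TbPYK/substrate mixtures, and ADP (130 uM final) was added. Plates sat at room temperature for 45 min prior to Kinase-Glo Plus detection by luminescence.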
RE007 growth inh – qHTS Assay for Inhibitors of the HIV-1 protein Vpr | 0.21% of 360,000 active | S. pombe RE007 Vpr strain, BacTiter-Glo ATP luminescence, 24 h | Potency, µM (series often up to 92.2 µM), without a hit: top-dose activity change, negative = less growth, most hits filed as inhibitors; active means well fitted falling curve with a large enough effect; inconclusive means small, poorly fitted or top-dose-only effect; inactive means no such curve, though single readings can be large or run the other way; further: on the % scale 0 is the no-effect control and ±100 the full control effect; nearly all actives have a fitted effect of over 50% in size
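Fission yeast strain RE007, carrying one chromosomally integrated HIV-1 vpr copy, was seeded at OD 0.01 in PMG+AL medium with 23 nL pinned compound. After 24 h at 30 °C and 99% humidity, viability was read by BacTiter-Glo luminescence.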
An asterisk follows results filed as active; ? = inconclusive; . = no result given. In the library only some 3.5% were active in any assay of this set; here they are far more common. Unless noted, the call rests on the fitted dose curve; in most records, active means well fitted curve in the direction sought with a large enough effect; inconclusive means small, poorly fitted or top-dose-only effect, or another doubt; inactive means no such curve, though single readings can be large; an effect the other way counts as inactive or inconclusive. Potency means the concentration at half of the fitted maximal effect.

SMILES	Sm TGR block	LmPK inh	Giardia FBPA inh	NS1 function inh	TbPYK inhibitor	RE007 growth inh
Cc1ccc(Cl)cc1N1CCN(C(=O)c2cc(S(=O)(=O)N3CCCC3)c[nH]2)CC1	6%	.	.	.	3%	.
Nc1nonc1C(=O)N/N=C/c1ccc(Br)o1	13%	-12%	-10%	-2%	-4%	6%
COc1ccc(CNC(=O)C(=O)NCC(c2cccs2)S(=O)(=O)c2ccc(C)cc2)cc1 (stereo not given)	40µM*	.	.	.	3%	.
Cc1c(C(=O)NCc2cccc(Br)c2)oc2ccc3c(c12)C(=O)CC(C)(C)O3	3%	.	.	.	2%	.
Cc1ccc(S(=O)(=O)C(CNS(=O)(=O)c2cc(F)ccc2F)c2cccs2)cc1 (stereo not given)	?	.	.	.	0%	.
O=C(/C=C/c1ccco1)NCC1CCCO1 (stereo not given)	5µM*	3%	-2%	-10%	-14%	2%
CCC(c1nnnn1CC1CCCO1)N(CCN1CCOCC1)Cc1cc2cc(C)ccc2[nH]c1=O (stereo not given)	?	2%	-13%	2.2µM*	-6%	-12%
COc1ccc(C2=CC(=O)N(Nc3ccccc3)C2=O)cc1	-14%	-1%	0%	.	-9%	4%
CCC(OC(=O)CC1Sc2ccccc2NC1=O)C(=O)NCC1CCCO1 (stereo not given)	25µM*	-1%	1%	1%	-13%	12%
COc1ccc(C2NC(=O)NC(O)(C(F)(F)F)C2C(=O)c2ccc(F)cc2)cc1 (stereo not given)	45µM*	-1%	5%	2%	-9%	5%
CC(=O)C1=C(c2ccc(Br)cc2)C(=O)c2ccccc2C1=O	?	1%	0.28µM*	-34%	-6%	?
CC1(c2ccc3ccccc3c2)NC(=O)N(CC(=O)O)C1=O (stereo not given)	-4%	-6%	-1%	1%	11%	-6%
O=C1ON=C(c2ccccc2)/C1=C/c1ccc(O)cc1	?	0%	2%	-5%	?	-3%
CS(=O)(=O)Nc1ccccc1C(=O)N1CCN(c2ccccc2)CC1	-17%	0%	7%	6%	.	.
COc1ccc(-c2noc(CCC(=O)NCCc3ccccc3)n2)cc1	6%	0%	-6%	-7%	0%	1%
COC(=O)c1ccc2nc(-c3cccc(N)c3)cn2c1	-3%	25µM*	-10%	-2%	-15%	-14%
Cc1ccc(-n2[nH]c(C)c(C=Nc3ccc(Br)cn3)c2=O)cc1	-2%	-19%	-2%	.	-1%	-20%
CN(C)CCCNc1oc(/C=C/c2ccc(F)cc2)nc1C#N	1%	.	.	.	3%	.
O=C(NCC1(c2ccccc2)CCCC1)C(=O)NCC1(c2ccccc2)CCCC1	40µM*	3%	2%	3%	1%	-3%
O=C(COc1ccccc1)NCC(c1cccs1)S(=O)(=O)c1ccc(Cl)cc1 (stereo not given)	?	.	.	.	-8%	.
CCOC(=O)c1c(S(=O)(=O)N2CCC(C(=O)Nc3ccc(C)c(Cl)c3)CC2)c(C)n(C)c1C	-4%	.	.	.	2%	.
CSc1nc(N(CCO)CCO)c2sc3nc(-c4ccco4)c4c(c3c2n1)CCC4	2.5µM*	5%	?	?	-5%	-4%
Cc1cc(C)c(S(=O)(=O)OC[C@H]2C=CC[C@@H](CCC[C@H]3O[C@H](C(=O)OC(C)C)CC[C@@H]3C)O2)c(C)c1	.	.	0%	.	.	.
CCN1C(=O)[C@H]2[C@@H](c3ccc(-c4ccc(Cl)c(Cl)c4)cc3)N[C@@](C)(C(=O)OC)[C@H]2C1=O	?	.	.	.	-8%	0%
Nc1ccc2oc(Cc3ccc(Cl)cc3)nc2c1	14µM*	.	.	.	?	.
SMILES	Sm TGR block	LmPK inh	Giardia FBPA inh	NS1 function inh	TbPYK inhibitor	RE007 growth inh
c1ccc(C2=Nc3ccccc3OC2)cc1	50µM*	?	-9%	-34%	-3%	?
CCCCn1cc(S(=O)(=O)c2ccccc2)c(=O)c2cc(F)c(N3CCC(C)CC3)cc21	0%	.	.	.	-3%	.
C#CCOCCOCCOCCNc1nc(N2CCN(C(=O)CCCCCCCCCCNC(=O)Cn3cc(CCCCCN)nn3)CC2)nc(N2CCN(C(=O)CCCCCCCCCCNC(=O)[C@H](CO)n3cc(CCCCCN)nn3)CC2)n1	40µM*	.	.	.	-10%	17%
O=C(NC1CCCCC1)c1ccc(CS(=O)Cc2ccccc2Cl)o1 (stereo not given)	45µM*	0%	.	-6%	-6%	-6%
CCc1ccccc1S(=O)(=O)Cc1ccc(C(=O)NCCc2ccc(C)cc2)o1	-7%	.	.	.	-8%	.
Cc1ccccc1-c1nc(CS(=O)CC(=O)NCCc2ccc(Cl)cc2)c(C)o1 (stereo not given)	28µM*	8%	.	10%	1%	18%
Cc1nc(-c2coc3c(O)c(O)ccc3c2=O)cs1	.	.	14µM*	.	.	.
CNc1cc(Cl)c2nonc2c1[N+](=O)[O-]	0.45µM*	5%	-21%	.	3%	?
c1ccc(Nc2ccccn2)nc1	-4%	2%	-26%	-3%	6%	3%
Cc1c(NC2(C#N)CCCC2)c(=O)n(-c2ccccc2)n1C	40µM*	-6%	-11%	.	5%	-4%
CC(=O)c1ccccc1OC(=O)c1ccc([N+](=O)[O-])o1	16µM*	-1%	-26%	-33%	3%	-9%
Cc1noc(C)c1-c1ccc2ncnc(NCc3cccc(-c4ccccc4)c3)c2c1	0%	.	6%	.	.	.
COc1ccc(C(C)=O)cc1CN1C(=O)NC2(CCCCCCC2)C1=O	-3%	-2%	5%	.	1%	15%
COC(=O)[C@@H]1Cc2c([nH]c3ccccc23)C(C)(C)N1C(=O)CCl	32µM*	-1%	0%	1%	-8%	-10%
O=c1[nH]c2ccccc2c2oc(CCl)nc12	6.3µM*	6%	?	4%	-3%	0%
CC(C)C12CC[C@@]3(CC[C@H]4[C@@](C)(CCC[C@]4(C)C(=O)O)[C@@H]3C1)[C@@H](CN)C2	.	.	.	-10%	.	.
Cc1ccccc1N1CCN(Cc2ccc([N+](=O)[O-])o2)CC1	35µM*	-1%	?	-5%	-8%	-22%
